Among the data in the supplement of paper PMC13380429 are morphology score values, retold here.

Structures are written as SMILES.

For the experiment, the system named is Vero E6 infected with SARS-CoV-2. Put plainly: morphology score (similarity to uninfected cells); higher = more like uninfected cells. The following applies: 24 h.
`Oc1cc(O)c2c(c1)O[C@H](c1ccc(O)c(O)c1)[C@H](O)[C@H]2c1c(O)cc(O)c2c1O[C@H](c1ccc(O)c(O)c1)[C@H](O)C2` [procyanidin-B-2] (10 µM) came in with a morphology score of 0.114.
`COc1cc2ncnc(Nc3ccc(F)c(Cl)c3)c2cc1NC(=O)/C=C/CN1CCCCC1` [dacomitinib] (0.833333 µM) came in with a morphology score of -0.0483.
Turning to `Cc1cnc(CNC(=O)c2c(=O)c3ccc(N4CCCN(C)CC4)nc3n3c2sc2ccccc23)cn1` (0.833333 µM), the morphology score amounted to 0.0323.
In turn, `O=C(O)/C=C\c1c[nH]cn1` [cis-Urocanic acid] (10 µM) came in with a morphology score of 0.143.
Turning to `N=C(N)c1ccc(/C=C/c2ccc(C(=N)N)cc2O)cc1` [hydroxystilbamidine] (10 µM), the morphology score came out at 0.115.
On to `O=C(/C=C/C=C/c1ccc2c(c1)OCO2)N1CCCCC1` [piperine] (10 µM), for which the morphology score came out at 0.0346.
Consider `CC(C)C[C@H](NC(=O)[C@@H](O)[C@H](N)Cc1ccccc1)C(=O)O` [ubenimex] (10 µM), for which the morphology score is 0.237.
As for `COc1ccc2c(Oc3ccc(NC(=O)c4c(C)n(CC(C)(C)O)n(-c5ccccc5)c4=O)nc3)ccnc2c1` (10 µM), the morphology score is 0.316.
In the case of `CC(C)C[C@@H](N)C(=O)N[C@H]1C(=O)N[C@@H](CC(N)=O)C(=O)N[C@H]2C(=O)N[C@H]3C(=O)N[C@H](C(=O)N[C@H](C(=O)O)c4cc(O)cc(O)c4-c4cc3ccc4O)[C@H](O)c3ccc(c(Cl)c3)Oc3cc2cc(c3O[C@@H]2O[C@H](CO)[C@@H](O)[C@H](O)[C@H]2O[C@H]2C[C@](C)(N)[C@H](O)[C@H](C)O2)Oc2ccc(cc2Cl)[C@H]1O` [norvancomycin] (10 µM) it was 0.00559.
